Bioassay records deposited in PubChem BioAssay by National Center for Advancing Translational Sciences (NCATS).
Giardia FBPA inh – qHTS Assay for Inhibitors of Fructose-1,6-bisphosphate Aldolase from Giardia Lamblia. purified Giardia FBPA. 290,000 compounds, 0.71% hits. Potency, µM (titrated, usually from 59.6 µM), inactives show at the highest dose activity, negative = inhibition, usual class: inhibitors. A8B2U2; also: potency is read from the fitted curve at half-maximal effect; % is scaled to controls: 0 for no effect and ±100 for the full control effect; nearly all actives have a fitted effect of over 55% in size
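Giardia FBPA (40 nM reagent) was preincubated 10 min at RT with compound (up to 57.5 uM final), then substrate plus GAPDH/TPI/NAD/arsenate coupling system with diaphorase/resazurin was added; resorufin fluorescence (525/598 nm) was read after 20 min.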
Shiga toxin inh – A qHTS for Small Molecule Inhibitors of Shiga Toxin; Vero cells, Shiga toxin protein synthesis inhibition reporter; inhibition, % at 38.7 µM; 290,000 compounds, 9.2% hits; in the data active = inhibition mostly above about 28%, no sharp cut-off; inactive = mostly below about 43%; also: 0% is about no effect
LmPK inhibitor – qHTS Assay for Inhibitors of Leishmania Mexicana Pyruvate Kinase (LmPK); Q27686; purified LmPK, Kinase-Glo ATP luminescence, 1 h; Potency, µM (titrated, usually from 57.5 µM), for inactives: at the top dose activity change, negative = inhibition, usual class: inhibitors; 290,000 compounds, 0.37% hits; AID 1721, 2009; also: potency is read from the fitted curve at half-maximal effect; % is scaled to controls: 0 for no effect and ±100 for the full control effect
Target sequence (Q27686 whole entry, looked up): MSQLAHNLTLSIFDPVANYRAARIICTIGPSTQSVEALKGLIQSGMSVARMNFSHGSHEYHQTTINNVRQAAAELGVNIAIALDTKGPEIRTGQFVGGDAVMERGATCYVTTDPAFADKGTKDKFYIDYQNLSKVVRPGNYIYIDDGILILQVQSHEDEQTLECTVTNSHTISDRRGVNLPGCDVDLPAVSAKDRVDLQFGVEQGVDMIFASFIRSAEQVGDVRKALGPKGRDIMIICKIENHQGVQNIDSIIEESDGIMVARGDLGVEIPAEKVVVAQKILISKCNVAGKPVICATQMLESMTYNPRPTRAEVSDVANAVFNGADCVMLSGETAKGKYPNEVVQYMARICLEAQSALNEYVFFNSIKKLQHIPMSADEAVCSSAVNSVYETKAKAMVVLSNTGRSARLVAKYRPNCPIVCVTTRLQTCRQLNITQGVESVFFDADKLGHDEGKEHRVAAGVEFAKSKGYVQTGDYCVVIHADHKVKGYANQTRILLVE
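In 50 mM imidazole pH 7.2 with 7 mM MgCl2, LmPK (0.1 nM) turned over PEP (0.5 mM) and ADP (0.1 mM) for 1 h at room temperature. Luciferase read-out of ATP.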
RE007 growth inh – qHTS Assay for Inhibitors of the HIV-1 protein Vpr; S. pombe RE007 Vpr strain, BacTiter-Glo ATP luminescence, 24 h; Potency, µM (titrated, usually from 92.2 µM), inactives show top-dose activity change, negative = less growth, most hits filed as inhibitors; 360,000 compounds, 0.21% hits; AID 651644, 2012; active = well fitted falling curve with a large enough effect; inconclusive = small, poorly fitted or top-dose-only effect; inactive = no such curve, though single readings can be large or run the other way; also: potency is read from the fitted curve at half-maximal effect; % is scaled to controls: 0 for no effect and ±100 for the full control effect; nearly all actives have a fitted effect of over 50% in size
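Fission yeast RE007 carrying one integrated HIV-1 vpr copy, seeded at OD 0.01 in PMG+AL medium with 23 nL pinned compound. Grown 24 h at 30 degrees; viability read by BacTiter-Glo luminescence after 5 min.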
Cycloheximide cs – Cycloheximide Counterscreen for Small Molecule Inhibitors of Shiga Toxin. cell reporter, cycloheximide protein synthesis inhibition counterscreen. max response, %. 300,000 compounds, 12% hits. AID 2314, 2010; in the data active = max response mostly above about 13%, no sharp cut-off; inactive = mostly below about 14%; also: read at 38.3 µM for the half of the compounds with a filed dose; 0% is about no effect
Tb PYK inh – qHTS of Trypanosoma Brucei Inhibitors. TbPYK enzyme, Kinase-Glo Plus ATP luminescence, 45 min. Potency, µM (series often up to 76.8 µM), for the others: top-dose activity, negative = inhibition, hits mostly inhibitors. 410,000 compounds, 0.12% hits. AID 624173, 2012; also: potency is read from the fitted curve at half-maximal effect; % is scaled to controls: 0 for no effect and ±100 for the full control effect; nearly all actives have a fitted effect of over 50% in size
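Screened from lowest to highest concentration, compounds were pinned into TbPYK/substrate mixtures, and ADP (130 uM final) was added. Plates sat at room temperature for 45 min prior to Kinase-Glo Plus detection by luminescence.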
Starred values were filed as active, the others as inactive; u = inconclusive; x = not tested or not shown; + = active, no number; [ ] = remark or other dose. The full list was thinned out, with hits kept by preference. Unless noted, calls follow the shape of the dose curve; as a rule, active = well fitted curve in the direction sought with a large enough effect; inconclusive = small, poorly fitted or top-dose-only effect, or another doubt; inactive = no such curve, though single readings can be large; an effect the other way counts as inactive or inconclusive.

SMILES	Giardia FBPA inh	Shiga toxin inh	LmPK inhibitor	RE007 growth inh	Cycloheximide cs	Tb PYK inh
COc1cccc(CNC(=O)[C@@H]2CCCN2C(=O)[C@@H]2CCCN2)c1	x	x	x	6.3%	x	-9.1%
c1ccc(-c2n[nH]c3c2oc2ccccc23)cc1	-5.6%	72.2*	x	x	53.0*	x
C=CCc1cccc2cc(C(=O)N3CCN(C(=O)c4ccccc4)CC3)c(=O)oc12	x	-3.7	0.1%	-21.5%	-4.2	-2.4%
CSCC(=O)N1CCC(n2nccc2NC(=O)CCc2ccccc2)CC1	x	-9.1	-7.1%	-2.7%	-9.0	-7.4%
CCc1[nH]nc(C(=O)N/N=C/c2ccncc2)c1C	x	50.1*	-16.9%	-13.2%	23.7*	-0.9%
Cc1ccc(N/C(=C\C(=O)c2ccccc2)C(=O)O)cc1	-23.1%	100.1*	0.4%	-19.8%	46.5*	-17.3%
COc1ccc(NC(=O)/C(=C/c2ccc3c(c2)OCO3)NC(C)=O)cc1	2.4%	+	1.2%	11.6%	72.5*	1.2%
COc1ccc(OC)c(S(=O)(=O)NC(C)c2cnn(-c3ccccn3)c2C)c1 (stereo unspecified)	x	-24.7	-7.6%	-12.7%	-1.1	-11.2%
CC(C)c1ccc(NC(=O)Cn2cc(S(=O)(=O)Cc3cccc(Cl)c3)c3ccccc32)cc1	x	x	x	x	x	-2.6%[15.4 µM]
Cc1nnc(NC(=O)c2cccc(F)c2)s1	6.0%	-2.7	-1.9%	-0.7%	7.2	2.5%
O=C(CSc1nnc(NC(=O)c2ccccc2Cl)s1)NC1CC1	-24.1%	60.7*	-8.2%	0.5%	39.5*	-5.1%
Cc1nc(-n2nc(C)c(Cc3ccc(Cl)cc3)c2C)sc1C(=O)N1CCC(C)CC1	x	x	x	x	x	-7.3%
CCOC(=O)Nc1ccc2c(COC(=O)c3ccccc3O)cc(=O)oc2c1	8.2%	75.6*	7.6%	-1.0%	27.1*	0.2%
Oc1ccc2ccccc2c1/C=N/c1nc2c(s1)CCCC2	u	5.1	-3.0%	u	13.6*	-7.1%
CCOc1ccc(CCNC(=O)C2CC(=O)N(c3ccc4c(c3)OCCO4)C2)cc1OCC (stereo unspecified)	x	x	x	12.5%	x	-0.5%
CCN1CCN(C2=C(NS(=O)(=O)c3ccc(C)cc3)C(=O)c3ccccc3C2=O)CC1	x	37.7	-2.6%	-5.3%	23.1*	-6.0%
O=C(Nc1nc2ccccc2n1CCN1CCOCC1)c1ccccc1	-4.2%	18.3	0.7%	-6.9%	10.1*	-2.1%
COc1cc(Cl)ccc1OCc1cc(C(=O)N2CCCC(OC)C2)no1 (stereo unspecified)	x	79.6*	-5.0%	-0.5%	53.6*	-0.3%
CCOC(=O)c1c(C)c(C(=O)NCc2ccc(Cl)cc2)c(C)n1CC	x	x	x	x	x	-3.4%
O=C(CC1=NCCNC(c2ccccc2)C1)c1ccccc1O (stereo unspecified)	24.3%	35.5*	8.8%	-5.3%	31.8*	3.6%
COc1cccc(CSc2nc3ccncc3[nH]2)c1	-7.1%	50.4*	25.1µM*	u	41.1*	-4.6%
c1ccc(-c2noc(-c3cccnc3)n2)cc1	-2.6%	98.9*	u	-22.3%	32.8*	-17.7%
C/C=C/c1ccc2c(c1)O[C@H](CN(C)CC1CCOCC1)[C@@H](C)CN([C@H](C)CO)S2(=O)=O	x	x	x	2.2%	x	5.6%
CC(NC(=O)COC(=O)c1ccccc1SCC(=O)N1CCCC1)c1ccccc1 (stereo unspecified)	x	x	x	2.0%	x	1.0%
Cc1cc(C)n2nc(SCc3ccccc3F)nc2n1	5.9%	15.6	3.7%	3.2%	-0.9	-4.7%
SMILES	Giardia FBPA inh	Shiga toxin inh	LmPK inhibitor	RE007 growth inh	Cycloheximide cs	Tb PYK inh
c1ccc(CNCC2COc3ccccc3O2)cc1 (stereo unspecified)	-17.9%	49.2*	0.6%	-1.4%	2.2	2.5%
COc1cccc(N2CC(NC(=O)COc3ccc4ccccc4c3)CC2=O)c1 (stereo unspecified)	x	x	x	x	x	1.4%
Cc1ccc(C(=O)Nc2ccc3ccccc3n2)cc1	-1.8%	42.3*	-17.3%	-20.8%	41.4*	7.7%
CCN1CCN(Cc2ccc(NC(=O)Nc3ccc(OC)cc3)cc2)CC1	4.6%	42.4*	-8.4%	-15.5%	21.0*	-7.8%
COc1ccc2oc(C(=O)OCC(=O)Nc3ccccc3OC)c(C)c2c1	x	x	x	5.8%	x	-0.4%
O=C(Nc1nnc(C2CC2)s1)C1Cc2ccccc2CN1C(=O)c1ccco1 (stereo unspecified)	-19.0%	39.4*	-0.3%	-14.3%	22.9*	-25.3%
O=C(NC(c1cccnc1)c1ccc2c(c1)OCO2)C1CCN(CCOc2ccc(Cl)cc2Cl)CC1 (stereo unspecified)	x	x	x	-9.8%	x	-4.6%
CCOC(=O)c1c(N/N=C/c2ccncc2)n[nH]c1C	8.8%	49.9*	-15.5%	-11.8%	25.2	0.6%
COc1ccc(O)c(C2=Nc3ccccc3N=C(c3cccs3)C2)c1	1.8%	2.5	-0.7%	8.5%	15.5*	-5.3%
Cc1ccccc1-c1nnc(NC(=O)c2cc3ccccc3oc2=O)s1	2.3%	-14.7	3.1%	x	-3.0	x
COc1cc(OC)c(NC(=O)C2=C(C)C(=O)OC23CCN(C(C)=O)CC3)cc1Cl	x	x	x	x	x	2.9%[15.4 µM]
Cc1cc(F)ccc1NC(=O)CCS(=O)(=O)c1cc2c(cc1C)NC(=O)CO2	x	x	x	x	x	4.1%
COc1ccc(C)cc1NC(=O)CC1NCCNC1=O (stereo unspecified)	x	x	x	x	x	-0.5%
COc1ccc(-c2nc(CC(=O)O)cs2)cc1	4.5%	-5.1	-5.5%	5.3%	-0.8	0.8%
COC(=O)C[C@@H]1C[C@H]2c3cc(NC(=O)Nc4ccccc4F)ccc3O[C@H]2[C@H](CO)O1	x	x	x	-3.4%	x	10.5%
O=C(Nc1ccc(Br)cc1)c1ccc(CSC2=NCCS2)cc1	-0.8%	80.5*	5.5%	-12.6%	61.5*	-3.3%
O=C(COC(=O)Cn1cc(C(F)(F)F)ccc1=O)Nc1ccccc1	x	x	x	-13.4%	x	-3.7%
CCC(C)NC(=O)c1cc2c(=O)n(CC)c3ccccc3c2s1 (stereo unspecified)	6.9%	8.8	3.5%	-16.6%	11.6*	-6.4%
O=C(COc1ccc(Cl)cc1Br)N1CCN(c2ncccn2)CC1	x	x	x	3.1%	x	8.2%
CC(C)COc1ccc(-c2nnn(CC(=O)N3CCCC3)n2)cc1	5.0%	58.3*	-0.6%	2.4%	22.7*	1.8%
O=C(COC(=O)c1c(F)cccc1F)Nc1cccc(S(=O)(=O)N2CCCCC2)c1	x	x	x	0.2%	x	1.0%
O=C(NCCCCCCOC1=NS(=O)(=O)c2ccccc21)C(=O)Nc1ccccc1	3.8%	46.9	7.4%[11.5 µM]	-0.4%	25.2	6.0%
C/C(=N\NC(=O)c1ccco1)c1cc(Cl)sc1Cl	x	71.2*	-9.2%	-1.4%	24.7*	3.1%
O=C(NNC(=O)c1ccccc1O)c1ccc(Cl)cc1	7.0%	47.9*	1.1%	-14.8%	32.9*	3.7%
